Screens from PubChem BioAssay.
KB-V1 MDR tox: kills drug-selected multidrug resistant KB-V1 cells | KB-V1 MDR cells viability, CellTiter-Glo, 72 h | Potency, µM (series often up to 46.1 µM), usual class: cytotoxic | actives 3.4% (n = 400,000); also: % is scaled to controls: 0 for no effect and ±100 for the full control effect; nearly all actives have a fitted effect of over 60% in size
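KB-V1 cells (P-gp-expressing MDR subline of KB-3-1) in phenol-red-free DMEM with 10% FBS were exposed to library compounds over a concentration series for 72 h at 37 degrees C. Viability read by CellTiter-Glo luminescence; concentration-effect curves fitted after normalization.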
HT1080-NT tox: kills 2HG-producing HT-1080-NT fibrosarcoma cells; HT-1080-NT fibrosarcoma viability, CellTiter-Glo ATP luminescence, 48 h; Potency, µM (highest dose often 46.1 µM), for inactives: at the highest dose activity, negative = less viability, actives largely listed as cytotoxic; actives 1.6% (n = 360,000); AID 686970;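 also: NT is the 2HG producing partner of a matched IDH1 knockdown line; 0% = DMSO-treated cells and -100% = media-only wells without cells; nearly all actives have a fitted effect of over 55% in size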
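Viability of the 2HG-overproducing fibrosarcoma line after 48 hours of compound exposure at 37 degrees C was determined by luminescence with CellTiter-Glo, and concentration-effect curves were then fitted and categorized.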
SW480 rerep: induces DNA re-replication in SW480 colon adenocarcinoma cells; SW480 DNA re-replication, Hoechst DNA content imaging, 48 h; Potency, µM (titrated, usually from 46.1 µM), inactives show at the top dose re-replication activation, hits mostly activators; actives 1.8% (n = 340,000); AID 624297; also: % of control where 0% means no effect; nearly all actives have a fitted effect of over 55% in size
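Quantitative HTS format with DMSO vehicle controls; 48 hr drug incubation at 37 C, then 40 min Hoechst staining and scanning imager measurement at 405 nm excitation.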
MCF10A rereplic: DNA re-replication induction in MCF 10a cells | AID 624296 | MCF 10A DNA re-replication, Hoechst nuclear intensity, 48 h | Potency, µM (titrated, usually from 46.1 µM), for inactives: top-dose activity, positive = re-replication, actives largely listed as activators | actives 2.9% (n = 350,000); also: % of control where 0% means no effect; nearly all actives have a fitted effect of over 50% in size
KB-3-1 cytotox: kills parental KB-3-1 adenocarcinoma cells; KB-3-1 viability, CellTiter-Glo ATP luminescence, 72 h; Potency, µM (titrated, usually from 46.1 µM), usual class: cytotoxic; actives 1.4% (n = 400,000); AID 1347075; also: % is scaled to controls: 0 for no effect and ±100 for the full control effect; nearly all actives have a fitted effect of over 60% in size
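Here the drug-naive KB-3-1 line serves as comparator for MDR sub-line selectivity; cells received compound titrations, 72 h at 37 °C, then CellTiter-Glo readout.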
HT1080 IDH1KD tx: HT-1080 IDH1 knockdown cell toxicity (counter line) | actives 2% (n = 360,000) | Potency, µM (titrated, usually from 46.1 µM), for the others: top-dose activity, negative = toxicity, most hits filed as cytotoxic | HT-1080 IDH1 knockdown viability, ATP luminescence, 48 h;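 also: 0% = DMSO wells and -100% = cell-free medium wells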
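Assay cells: HT-1080 with IDH1 knockdown, 750 per well, RPMI/5% FBS. Exposure: 48 h at 37 °C following 2 h pre-incubation. Read: CellTiter-Glo luminescence; fitted concentration-response, curve class assigned.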
An asterisk follows results filed as active; i = inactive; ? = inconclusive; . = no result shown. A selection: hits, their analogues and other compounds. The true share with any hit is near 7.9%. Calls follow the shape of the dose curve; as a rule, active = well fitted curve in the direction sought with a large enough effect; inconclusive = small, poorly fitted or top-dose-only effect, or another doubt; inactive = no such curve, though single readings can be large; an effect the other way counts as inactive or inconclusive. Potency is read from the fitted curve at half-maximal effect.

SMILES | KB-V1 MDR tox | HT1080-NT tox | SW480 rerep | MCF10A rereplic | KB-3-1 cytotox | HT1080 IDH1KD tx
CCSc1nc2sc3c(c2c(=O)n1-c1ccccc1)CCN(C(C)C)C3 | i | 20% | -1% | 18µM* | i | 24%
O=C(O)COc1ccccc1/C=C1\SC(=Nc2ccc(F)cc2)N(c2ccc(F)cc2)C1=O | ? | -22% | ? | 6.5µM* | i | -21%
COc1ccc(CNc2ncnc3c2[nH]c2ccccc23)cc1 | 13µM* | 16µM* | 97% | ? | i | 21µM*
COc1ccccc1C(=O)OCC(=O)NC12CC3CC(CC(C3)C1)C2 | i | -1% | 4% | 0% | i | 4%
Cc1cc(N/N=C/c2ccc3c(c2)OCO3)nc2ccccc12 | i | -11% | ? | 16µM* | i | -17%
CC(C)CSc1nnc(-c2ccccc2)c(-c2ccccc2)n1 | i | . | . | . | i | .
CCOc1ccc(CNC(=O)c2cc3ccccn3n2)cc1OC | i | . | . | . | i | .
CN1CCN(CCCOc2ccc(-c3ccccc3)cc2)CC1 | i | 23µM* | 9% | ? | i | 16µM*
O=C(Nc1ccc2nc(C(F)(F)F)[nH]c2c1)[C@@H]1O[C@H](CO)[C@@H](O)[C@H]1O | i | 11% | . | . | i | 14%
Cc1cc(Nc2cc(Cl)nc(Sc3ccc(NC(=O)C4CC4)cc3)n2)n[nH]1 | i | . | 21µM* | 34% | 1.6µM* | .
COC(=O)c1sc2ccccc2c1NC(=O)c1ccc(S(=O)(=O)N2CCCCC2)cc1 | i | 13% | -1% | 2% | i | 23%
CCOC(=O)c1c(S(=O)(=O)N2CCCCC2C)c(C)n(C)c1C (stereo not given) | i | 10% | -5% | -1% | i | -2%
Cc1cc(C(=O)COC(=O)c2cnccn2)c(C)n1-c1ccc(Br)cc1 | 15µM* | 8% | -5% | 12% | ? | -7%
COc1ccc2c(-c3cc4ccc(OCc5ccc(F)cc5)cc4oc3=O)cc(=O)oc2c1 | 8.2µM* | 18% | -7% | 1.8µM* | 7.3µM* | 5%
CCOC(=O)CNC(=O)CSc1ncnc2c1cnn2-c1ccc(Cl)cc1 | i | -2% | -1% | 0% | i | -1%
CC(=O)Nc1cccc(-c2ccnc3c2CC(C)(C(=O)NCc2ccc(N(C)C)cc2)O3)c1 (stereo not given) | ? | ? | . | . | 10µM* | 5.2µM*
Cc1ccc(Cl)cc1N1CCN(C(=O)C2CCN(S(C)(=O)=O)CC2)CC1 | i | -2% | 22% | 5% | i | -6%
O=C(Cc1cccs1)N/N=C/C(Br)=C/c1ccccc1 | i | ? | 14% | 18µM* | i | ?
C[C@]12CC[C@H](O)CC1=CCC1C2CC[C@@]2(C)C1CC[C@@H]2NC(=O)[C@@H](N)Cc1ccccc1 (stereo not given in full) | i | -2% | ? | ? | i | -28%
COc1cccc(/C=N/NC(=O)c2c(C)nc3ccc(Br)cn23)c1O | i | ? | 0.65µM* | -12% | ? | ?
Cc1ccc(Nc2c(-c3ccc(C)cc3)nc3ccc(C)cn23)cc1 | i | . | . | . | i | .
COc1ccc(CNC(=O)c2sc(=O)n(Cc3ccc(C)cc3)c2C)cc1 | 21µM* | 5% | . | . | i | -2%
Cc1ccc(-c2cc3ncc(C(=O)c4cc(Cl)c(C)cc4O)cn3n2)cc1 | i | . | . | . | i | .
COc1ccc(C(=O)C2CCN(CC(=O)Nc3cc(C)cc(C)c3)CC2)cc1 | ? | -6% | 28% | ? | i | -4%
CCC(C)C(NC(=O)c1ccccc1)C(=O)N1CCN(C(=O)c2ccccc2)CC1 (stereo not given) | i | 0% | . | . | i | -2%
C/C(N)=C(/C#N)C(=O)CSc1nnc(-c2ccc3c(c2)OCO3)o1 | i | -1% | 12µM* | 4% | i | -4%
